High-throughput results (PubChem BioAssay)
Most compounds without a hit are left out; they make up all but 19% or so of the library.
Cycloheximide cs: counter-screen for Shiga toxin inhibitors: cycloheximide protein synthesis inhibition. AID 2314. max response, %. cell reporter, cycloheximide protein synthesis inhibition counterscreen. hit rate 12% among 300,000; in the data active means max response mostly above about 13%, no sharp cut-off; inactive means mostly below about 14%; further: read at 38.3 µM for the half of the compounds with a filed dose; 0% is about no effect
Lassa entry inh: inhibitors of Lassa virus binding or cell entry. Lassa virus pseudotype entry inhibition, cell reporter. hit rate 1.2% among 300,000. Potency, µM (top dose mostly 37.9 µM), inactives show top-dose activity change, negative = inhibition, most hits filed as inhibitors; calls by dose curve; tested in HEK293 cells; further: potency means the concentration at half of the fitted maximal effect; on the % scale 0 is the no-effect control and ±100 the full control effect; nearly all actives have a fitted effect of over 50% in size
Pf growth 48h: inhibits P. falciparum growth in the first generation, 48 h | P. falciparum luciferase growth in erythrocytes, 48 h | Potency, µM (highest dose often 28.7 µM), without a hit: at the highest dose activity change, negative = inhibition, usual class: inhibitors | hit rate 5.9% among 310,000; further: potency means the concentration at half of the fitted maximal effect; on the % scale 0 is the no-effect control and ±100 the full control effect
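Firefly luciferase activity from engineered P. falciparum reports growth; inhibitors lower the luminescent signal. Cultures contained 2% hematocrit erythrocytes at 0.1% final parasitemia.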
MARV entry inh: blocks Marburg virus binding to or entry into cells; Marburg virus pseudotyped entry inhibition, cell reporter; Potency, µM (titrated, usually from 37.8 µM), inactives show at the highest dose activity change, negative = inhibition, actives largely listed as inhibitors; hit rate 1.8% among 300,000; calls by dose curve; tested in HEK293 cells; further: potency means the concentration at half of the fitted maximal effect; on the % scale 0 is the no-effect control and ±100 the full control effect
Pf growth 96h: inhibits malaria parasite growth, 96 h; P. falciparum luciferase reporter growth, 96 h; Potency, µM (highest dose often 28.7 µM), for the others: top-dose activity change, negative = inhibition, hits mostly inhibitors; hit rate 6.9% among 320,000; further: potency means the concentration at half of the fitted maximal effect; on the % scale 0 is the no-effect control and ±100 the full control effect
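P. falciparum expressing integrated firefly luciferase grown in erythrocytes (2% hematocrit, 0.05% parasitemia final) with compounds for 96 hours at 37 C, 5% CO2. Growth inhibition read as loss of luminescence after adding luciferase detection reagent.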
Shiga inhibitor: Shiga toxin inhibition. Vero cells, Shiga toxin protein synthesis inhibition reporter. inhibition, % at 38.7 µM. hit rate 9.2% among 290,000; in the data active means inhibition mostly above about 28%, no sharp cut-off; inactive means mostly below about 43%; further: 0% is about no effect
Starred values were filed as active, the others as inactive; ? = inconclusive; / = no result given; ! = not confirmed by another sample; [ ] = dose if it differs, or a comment. Unless noted, the call rests on the fitted dose curve; in most records, active means well fitted inhibition curve with a large enough effect; inconclusive means small, poorly fitted or top-dose-only effect, or another doubt; inactive means no such curve, though single readings can be large or run the other way.

SMILES | Cycloheximide cs | Lassa entry inh | Pf growth 48h | MARV entry inh | Pf growth 96h | Shiga inhibitor
O=Nc1c(O)[nH]c2ccc(F)cc12 | -2.6 | 8.5%[46.1 µM] | 3.3% | -1.0%[46.1 µM] | -17.5%[5.75 µM] | 10.7
COc1ccc(CCNC(=O)c2ccc(COc3ccccc3OC)o2)cc1 | 17.9 | / | -15.4% | / | ? | -3.6
Cc1ccc2nc(SCC(=O)N3CCC(Cc4ccccc4)CC3)nc(=O)n2c1 | / | -4.2% | ? | ? | ? | /
Cc1nc(-c2cccc(NC(=O)c3ccco3)c2)cs1 | 26.7* | 7.7%[46.1 µM] | ? | ? | -21.8% | 45.0
CCSc1ccc(/C(N)=N/OC(=O)c2cccs2)cn1 | 45.6* | / | 91.4% | / | 98.9% | 88.4*
COc1ccc(NC(=O)c2c(-c3ccccc3Cl)noc2C)c(OC)c1 | -2.8 | ? | 2.62µM* | 14.6µM* | -0.3% | 16.6
C=CCN1C(=O)C(O)(CC(=O)c2ccc(-n3cccc3)cc2)c2ccccc21 (stereo unspecified) | 2.7 | 0.3% | -7.2% | ? | / | 7.4
COc1cccc(OC)c1C(=O)NC(=O)Nc1c(F)c(F)c(F)c(F)c1F | 0.5 | / | 7.38µM* | / | 2.08µM* | 17.1
CC1(C)CC(=O)C2=C(C1)N(c1ccc(F)cc1)C(=O)CC2c1ccccc1 (stereo unspecified) | -9.0 | -0.6% | / | -7.7% | 7.9% | -16.4
CCc1ccc(NC(=S)Nc2ccc(S(=O)(=O)Nc3ncccn3)cc2)cc1 | 15.7 | / | 8.6% | / | 23.2% | 25.7
CC(C)(C)OC(=O)NCCCCCc1nnc(SCC(N)=O)o1 | 1.7 | -3.1% | 19.8% | 27.3% | 7.3%[5.75 µM] | 4.5
CCN(C(=O)CN1C(=O)c2ccc([N+](=O)[O-])cc2C1=O)C1CCS(=O)(=O)C1 (stereo unspecified) | / | ? | 58.5% | -4.3% | 3.5% | /
CC(C)C(C)(C#N)NC(=O)CSc1nc2scc(-c3ccc(F)cc3)c2c(=O)n1Cc1ccccc1 (stereo unspecified) | 0.5 | ? | 9.28µM* | ? | 4.65µM* | -1.3
O=C(O)CCc1ccc(-c2ccc(Cl)cc2)o1 | 12.1 | 12.1% | / | ? | ? | 35.8
CCN(CC)c1ccc(NC(=O)CSc2ccsc2[N+](=O)[O-])c(C)c1 | 4.9 | -23.5% | -28.4% | 0.3% | 4.4% | 0.4
COc1ccc(/C(C)=N/NC(=O)CNC(=O)c2ccncc2)cc1 | -3.1 | 4.8% | 61.5% | 7.0%[46.1 µM] | -20.7% | -21.4
COc1ccc(CNC(=O)c2cc(C3CC3)nc3c2cnn3C(C)C)cc1 | / | / | 13.1µM* | / | 14.7µM* | /
CCOC(=O)c1cnc2c(OC)cccc2c1Nc1ccc2c(c1)OCCO2 | 28.7* | -27.8% | 2.33µM* | ? | ? | 27.8*
O=C(CCl)Nc1c2c(nn1-c1ccccc1)CSC2 | 3.6 | ? | 4.15µM* | ? | 2.94µM* | -3.2
CC(C)(C)NC(=O)NC(=O)COC(=O)c1cccc(NS(=O)(=O)c2ccc(F)c(F)c2)c1 | 5.3 | 10µM* | 4.8% | ? | 7.7% | -10.2
O=C(O)c1cc2c(s1)-c1ccccc1CC2 | -2.3 | ? | -4.5% | ? | 0.0% | -5.3
COc1cc(/C=N/NC(=O)c2cccc(C(=O)N/N=C/c3ccc(O)c(OC)c3)n2)ccc1O | 9.6 | -25.2% | -5.0% | 0.8% | -2.2% | 19.2
O=C(/C=C/c1ccc(OCCCF)cc1)NCc1cccc(Cl)c1 | 1.4 | 11.6% | ? | 0.0% | ? | -5.1
CC(C)NC(=S)N/N=C1\CCCCc2ccccc21 | -8.0 | / | ? | / | ? | -11.2
Cc1ccc(-n2nc(C)c3c(C(=O)Nc4ccccc4C(F)(F)F)cc(C)nc32)cc1 | / | -2.1%[46.1 µM] | / | / | / | /
SMILES | Cycloheximide cs | Lassa entry inh | Pf growth 48h | MARV entry inh | Pf growth 96h | Shiga inhibitor
O=C(CNC(=O)[C@@H]1Cc2ccccc2CN1)Nc1ccc2c(c1)OCCO2 | 37.1* | / | 41.9% | / | 53.1% | 60.1*
CCOC(=O)c1nn(-c2ccccc2)c(=O)c(C#N)c1C | -4.0 | ? | / | 27.3%[46.1 µM] | 14.7µM* | 17.6
CCOC(=O)c1ccc(NC(=O)C2=C(C)C(=O)OC23CCN(C(C)C)CC3)cc1 | / | -5.1%[46.1 µM] | / | / | / | /
Cc1ccc(-n2ncc3c(=O)[nH]c(SC(C)C)nc32)cc1 | -5.1 | 5.6% | -1.1% | -10.0% | 26.7% | -12.4
O=C(Nc1nccs1)c1ccccc1Br | 27.6* | / | 50.1% | / | ? | 30.3
COc1ccc(C(=O)OCC(=O)c2ccc(C3CCCCC3)cc2)cc1 | 13.2* | 2.24µM* | 5.2% | ? | 28.9% | 7.5
CCCN(CCC)CCCNC(=O)c1ccc2c(Cl)c3c(nc2c1)CCC3 | 8.7 | -1.6% | ? | ? | 31.4% | 3.4
COC/C=C/C1=CC2=CC(=O)C(C)(OC(=O)c3cnc4ccccc4n3)C(=O)C2=CN1C(CO)CO (stereo unspecified) | -4.3 | / | 28.6% | / | 17.4% | -5.3
NC(=O)CNCCC(c1ccccc1)c1ccccc1 | / | -1.5% | -5.0% | 11.2µM*! | 3.4% | /
CCS(=O)(=O)c1ccc(C(=O)Nc2ccccc2)c(Cl)c1Cl | 9.4 | 3.0% | 43.1% | ? | ? | 4.0
COc1ccc(OC)c(NC(=O)CN(c2ccc(C)cc2)S(=O)(=O)c2c(C)noc2C)c1 | 10.2 | -3.0% | ? | -27.7%[46.1 µM] | 1.85µM* | 0.9
c1ccc(N2CCN(c3ncnc4c3oc3ccccc34)CC2)cc1 | -1.2 | 7.2% | 25.2% | ? | -19.8% | -22.8
C=CCn1c(C)c(C(=O)OCC)c2cc(O)c3ccccc3c21 | -0.3 | -14.3%[46.1 µM] | -19.5% | -0.4%[46.1 µM] | ? | -2.9
CCCCC/C=C\C/C=C\C/C=C\C/C=C\CCCC(=O)N(Cc1ccc(O)c(Cl)c1)Cc1ccc(O)c(Cl)c1 | 39.6 | / | / | / | / | 62.8*
CCOC(=O)c1[nH]c2ccc(OC)cc2c1N=CN(C)C | 0.4 | -0.4% | 7.0% | 3.2% | 0.131µM* | -7.0
COc1ccc(C(=O)/C=C/c2ccc(OC)c(Cn3nnc4ccccc43)c2)cc1 | 0.6 | ? | ? | ? | 0.104µM* | -7.9
C=CCn1c(CNC(=O)c2ccco2)nnc1SCC(=O)N1c2ccccc2Sc2ccccc21 | 1.5 | -9.8% | / | 2.7% | ? | -10.5
CCC(=O)N1CCc2cc(Br)cc(S(=O)(=O)NC3CCN(Cc4ccccc4)CC3)c21 | 4.7 | 2.24µM* | -25.7% | ? | -16.3% | -10.7
O=C(c1ccco1)N1CCN(CCOCCOc2cccc3ccccc23)CC1 | -6.2 | -18.3% | / | ? | 11.7µM* | -7.0
COc1ccc(C(=O)NCc2ccc3c(c2)cc(C)n3C)cc1 | -0.5 | / | -15.9% | / | -9.6% | 9.7
Cc1nn(C)c(C)c1CNC(=O)Nc1ccc2c(c1)OCO2 | 36.8* | ? | 108.8% | 0.4% | -1.1% | 65.3*
Cc1ccc(O)c(NC(=O)C2CC(c3c(F)cccc3Cl)=NO2)c1 (stereo unspecified) | 11.9 | -5.5% | ? | -20.2% | / | 27.7
